Screening results deposited in PubChem BioAssay by National Center for Advancing Translational Sciences (NCATS).
15-hLO inh = inhibitors of human 15-lipoxygenase (ALOX15). P16050. purified 15hLO-1, xylenol orange hydroperoxide absorbance. Potency, µM (doses to about 57.1 µM), inactives show top-dose activity change, negative = inhibition, actives largely listed as inhibitors. hit rate 1.4% among 74,000; also: % is scaled to controls: 0 for no effect and ±100 for the full control effect; nearly all actives have a fitted effect of over 55% in size
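40 nM 15hLO-1 + cpd, 15 min RT; start w/ 50 uM AA (final), 6 min RT; stop/detect w/ 200 uM XO + 300 uM Fe(II) in 50 mM H2SO4, 30 min; A573/A405. Buffer 25 mM Hepes pH 7.5, 0.01% Triton X-100. No-enzyme wells as negative control.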
HEK293 cAMP ctrl = counter-screen for TSHR agonists: cAMP increase in parental HEK293; parental HEK293 CNG cAMP sensor, membrane potential fluorescence; Potency, µM (highest dose often 57.1 µM), for the others: at the highest dose activation, usual class: activators; AID 938; hit rate 2.5% among 73,000; also: % of control where 0% means no effect; nearly all actives have a fitted effect of over 55% in size
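Parental HEK 293 cells stably expressing a cAMP-gated CNG channel were loaded with membrane potential dye containing 100 uM RO 20-1724 for 60 min. Compound added for 30 min; depolarization read as fluorescence intensity at 590 nm.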
15-hLO-2 inh = inhibitors of human 15-lipoxygenase 2 (ALOX15B); purified 15hLO-2, xylenol orange hydroperoxide absorbance; Potency, µM (series often up to 57.1 µM), inactives show top-dose activity change, negative = inhibition, actives largely listed as inhibitors; hit rate 0.56% among 110,000; O15296; AID 881; also: % is scaled to controls: 0 for no effect and ±100 for the full control effect; nearly all actives have a fitted effect of over 60% in size
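Screening format was qHTS against 50 nM purified 15hLO-2 in Hepes pH 7.5 with detergent. Activity follows hydroperoxide formation from 45 uM arachidonic acid, measured as 573:405 nm absorbance ratio of the ferric-xylenol orange complex.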
Casp1 inh = blocks human caspase-1 allosterically or competitively | P29466 | Caspase-1 enzyme, Ac-WEHD-AFC fluorogenic rate | Potency, µM (titrated, usually from 57.5 µM), inactives show at the top dose activity change, negative = inhibition, hits mostly inhibitors | hit rate 0.03% among 75,000;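 also: plate controls were vehicle for no effect and no substrate for full effect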
TSHR ag = agonists of human thyroid stimulating hormone receptor | P16473 | HEK293-CNG-TSHR cells (CNG channel as cAMP sensor), membrane potential dye, cAMP | Potency, µM (series often up to 57.1 µM), for inactives: at the top dose activation, hits mostly activators | hit rate 0.48% among 73,000 | AID 926; active = well fitted activation curve with a large enough effect in the main read-out, with a control signal flat, not every such curve was filed as active; inconclusive = small, poorly fitted or top-dose-only effect, or a change in a side signal; inactive = no such curve, though single readings can be large or run the other way; % of control where 0% means no effect;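 also: the control signal comes from parental cells without the receptor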
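HEK 293 cells stably expressing TSHR and a modified CNG channel, with CNG-only parental cells as counterscreen, were preloaded 60 min at room temperature with membrane potential dye containing 100 uM RO 20-1724. Compound exposure was 30 min, and depolarization was read as fluorescence at 590 nm.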
Casp7 inh = allosteric or competitive inhibitors of human caspase-7 | P55210 | recombinant caspase-7, Ac-DEVD-AFC fluorescence rate | Potency, µM (series often up to 57.5 µM), without a hit: top-dose activity change, negative = inhibition, hits mostly inhibitors | hit rate 0.02% among 75,000; active = well fitted inhibition curve with a large enough effect in the main read-out, with a control signal flat, not every such curve was filed as active; inconclusive = small, poorly fitted or top-dose-only effect, or a change in a side signal; also: % of control where 0% means no effect
Starred values were filed as active, the others as inactive; ! = not active in a repeat; [ ] = another dose, or the depositor's remark. In the library only some 3% were active in any assay of this set; here they are far more common. Unless noted, calls follow the shape of the dose curve; as a rule, active = well fitted curve in the direction sought with a large enough effect; inconclusive = small, poorly fitted or top-dose-only effect, or another doubt; inactive = no such curve, though single readings can be large; an effect the other way counts as inactive or inconclusive. Potency is read from the fitted curve at half-maximal effect.

`c1coc(-c2nc(-c3ccco3)c(-c3ccco3)nc2-c2ccco2)c1` gave 15-hLO inh 2µM*, HEK293 cAMP ctrl 13%, 15-hLO-2 inh -26%, TSHR ag 18% and Casp7 inh inconclusive.
Screening COc1ccccc1N1CCN(C/C=C/c2ccc(N(C)C)cc2)CC1 returned 15-hLO inh 25µM*, HEK293 cAMP ctrl -41%, 15-hLO-2 inh 38%, Casp1 inh -2%, TSHR ag inconclusive and Casp7 inh 0%.
`Clc1ccc(Cn2nnc(-c3ccc(CN4CCOCC4)cc3)n2)cc1` gave 15-hLO inh -4%, HEK293 cAMP ctrl 32µM*, 15-hLO-2 inh 19%, Casp1 inh 3%, TSHR ag inconclusive and Casp7 inh -2%.
For Cc1cc(NC(=O)COC(=O)c2ccc(S(=O)(=O)N3CCCc4ccccc43)cc2)no1 the results were 15-hLO inh -6%, HEK293 cAMP ctrl 17%, 15-hLO-2 inh -2%, Casp1 inh -1%, TSHR ag 16µM* and Casp7 inh -1%.
Screening COC(=O)N1CCC[C@@]2(CCN(Cc3cc(C(F)(F)F)cc(C(F)(F)F)c3)C2)C1 returned 15-hLO inh 9%, HEK293 cAMP ctrl 2%, 15-hLO-2 inh 3%, Casp1 inh -1%, TSHR ag 7% and Casp7 inh 0%.
For Cn1c(CNc2nc3ccccc3n2C)nc2ccccc21 the results were 15-hLO inh 15%, HEK293 cAMP ctrl 5%, 15-hLO-2 inh 24%, Casp1 inh 0%, TSHR ag 10% and Casp7 inh 0%.
For C/C(CCN1CCCc2nc(C)c(C)cc21)=N\O[C@@H](C)CN1CCCc2nc(C)c(C)cc21 the results were 15-hLO inh 2%[11.4 µM], HEK293 cAMP ctrl 0%[11.4 µM], Casp1 inh -3%[11.5 µM], TSHR ag -3%[11.4 µM] and Casp7 inh -6%[11.5 µM].
Cc1ccccc1NS(=O)(=O)c1cccc(-c2nnc(-c3ccccc3)o2)c1 was read as 15-hLO inh inconclusive, HEK293 cAMP ctrl 6.3µM*, 15-hLO-2 inh -11%, Casp1 inh -3%, TSHR ag inconclusive and Casp7 inh -4%.
Cc1c(C(C)(C)C)c(C=S)n2ccccc12 was read as 15-hLO-2 inh 16µM*.
`Cc1c2c(nc3c(C)cccc13)OC(C)C2` (stereo not drawn) gave 15-hLO inh -6%, HEK293 cAMP ctrl 25µM*, Casp1 inh -3%, TSHR ag inconclusive and Casp7 inh 0%.
COc1ccc(CCn2c(C)cc(C(=O)CSc3nc(N)cc(=O)[nH]3)c2C)cc1 was read as 15-hLO-2 inh -10%.
For COc1ccc(-c2nnc(SCc3nnc(-c4ccccc4)o3)n2-c2ccccc2)cc1 the results were 15-hLO inh -1%[11.4 µM], HEK293 cAMP ctrl 10%[11.4 µM], 15-hLO-2 inh inconclusive, Casp1 inh -1%, TSHR ag 19%[11.4 µM] and Casp7 inh -1%.
O=C(c1ccc(Cl)cc1)c1ccc(CN2C(=O)c3ccccc3C2=O)o1 was read as 15-hLO-2 inh -11%.
`CC(C)Sc1nc2c(c(=O)[nH]c(=O)n2C)n1CCc1ccccc1` gave 15-hLO inh -1%, HEK293 cAMP ctrl 25%, 15-hLO-2 inh 2%, Casp1 inh -2% and Casp7 inh 2%.
Screening C=CCN1C(=O)S/C(=C\c2ccc(N3CCOCC3)cc2C)C1=O returned 15-hLO-2 inh -3%.
`COCCSc1ccccc1C(=O)Nc1nccs1` gave 15-hLO inh -10%, HEK293 cAMP ctrl -17%, 15-hLO-2 inh inconclusive, Casp1 inh 0%, TSHR ag 8% and Casp7 inh 1%.
